# Experimental data: PubChem BioAssay (NCATS)
# Values joined by “and” are separate entries in the source; they are usually repeats but may differ in a detail not shown here. Equal values may be shown once. Inconclusive results are not listed. A call without a number means that no potency is given here. A number with no mark means an inactive call. Active and inactive are the calls of the source. The call rests on the fitted dose curve; in most records, active means well fitted curve in the direction sought with a large enough effect; inconclusive means small, poorly fitted or top-dose-only effect, or another doubt; inactive means no such curve, though single readings can be large; an effect the other way counts as inactive or inconclusive.
# What was measured:
# [1] = test system: KB-3-1; experiment: Cytotoxic Profiling of Annotated Libraries Using Quantitative High-Throughput Screening (AID 1296008); conditions: Five cell lines viability, CellTiter-Glo ATP luminescence, 48-72 h; max response: active compounds read low; further: nearly all actives have a fitted effect of over 60% in size
# Procedure, shortened: (§1)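 Cells exposed to compounds for 48 or 72 hr at 37 degrees Celsius. Viability read as ATP-coupled luminescence with CellTiter-Glo after 10 min at room temperature.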
# [2] = test system: NIH3T3; experiment: as above; conditions: Five cell lines viability, CellTiter-Glo ATP luminescence, 48-72 h; max response: active compounds read low
# Procedure, shortened: as §1
# [3] = test system: C33A; experiment: Primary qHTS to identify gynecologic anti-cancer compounds using libraries of approved drugs and bioactive compounds (AID 1345084); conditions: Gynecologic cancer cell panel viability, ATPlite luminescence, 48 h; series mostly up to 57.5 µM; further: nearly all actives have a fitted effect of over 55% in size
# Procedure, shortened: (§2)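 In this quantitative HTS, cell killing is estimated from loss of ATP-dependent luciferase light. Cells see five compound concentrations over a 48 h exposure.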
# [4] = test system: CAOV3; experiment: as above; conditions: Gynecologic cancer cell panel viability, ATPlite luminescence, 48 h; series mostly up to 57.5 µM
# Procedure, shortened: as §2
# [5] = test system: CASKI; experiment: as above; conditions: Gynecologic cancer cell panel viability, ATPlite luminescence, 48 h; series mostly up to 57.5 µM
# Procedure, shortened: as §2
# [6] = test system: Es-2; experiment: as above; conditions: Gynecologic cancer cell panel viability, ATPlite luminescence, 48 h; series mostly up to 57.5 µM
# Procedure, shortened: as §2
# [7] = test system: HeLa; experiment: as above; conditions: Gynecologic cancer cell panel viability, ATPlite luminescence, 48 h; series mostly up to 57.5 µM
# Procedure, shortened: as §2
# [8] = test system: Hek293T; experiment: as above; conditions: Gynecologic cancer cell panel viability, ATPlite luminescence, 48 h, control line for the selectivity index; series mostly up to 57.5 µM
# Procedure, shortened: as §2
# [9] = test system: JEG-3; experiment: as above; conditions: Gynecologic cancer cell panel viability, ATPlite luminescence, 48 h; series mostly up to 57.5 µM
# Procedure, shortened: as §2
# [10] = test system: OV90; experiment: as above; conditions: Gynecologic cancer cell panel viability, ATPlite luminescence, 48 h; series mostly up to 57.5 µM
# Procedure, shortened: as §2
# [11] = test system: PA-1; experiment: as above; conditions: Gynecologic cancer cell panel viability, ATPlite luminescence, 48 h; series mostly up to 57.5 µM
# Procedure, shortened: as §2
# [12] = test system: SKOV3; experiment: as above; conditions: Gynecologic cancer cell panel viability, ATPlite luminescence, 48 h; series mostly up to 57.5 µM
# Procedure, shortened: as §2
# [13] = test system: HEK293T; experiment: qHTS assay to identify novel small-molecules to repurpose for Merkel cell carcinoma treatment (AID 1296009); conditions: MCC and control cell lines, CellTiter-Glo viability, 72 h; further: nearly all actives have a fitted effect of over 60% in size
# Procedure, shortened: (§3)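 Cells were treated for 72 hr at 37 degree celsius with compounds in 8- or 11-point dose response. Viability was read by CellTiter-Glo luminescence, normalized to no-cell (cytotoxicity) and DMSO controls.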
# [14] = test system: MKL-2; experiment: as above; conditions: MCC and control cell lines, CellTiter-Glo viability, 72 h
# Procedure, shortened: as §3
# Potency means the concentration at half of the fitted maximal effect.
compound,measurement,setting,value
CCC/C=C/c1cc2c(C=O)c(O)c(CC=C(C)C)cc2o1,max response,[1],3.3%
same,max response,[2],-11.8%
same,Potency,[3],inactive
same,Potency,[4],inactive
same,Potency,[5],inactive
same,Potency,[6],inactive
same,Potency,[7],inactive
same,Potency,[8],inactive
same,Potency,[9],inactive
same,Potency,[10],inactive
same,Potency,[11],inactive
same,Potency,[12],inactive
C=C1C(=O)O[C@H]2C1CCC(C)=C1C(=O)C=C(C)[C@@]12O (some centres not stated),max response,[1],-10.7%
same,max response,[2],-6.36%
same,Potency,[3],inactive
same,Potency,[4],inactive
same,Potency,[5],inactive
same,Potency,[6],inactive
same,Potency,[7],inactive
same,Potency,[8],inactive
same,Potency,[9],inactive
same,Potency,[10],inactive
same,Potency,[11],inactive
same,Potency,[12],inactive
C=C1C(=O)O[C@@H]2C[C@H](C)[C@@H]3CC(=O)[C@H](O)[C@@]3(C)C[C@H]12,outcome,[1],inactive
same,max response,[2],-22.8%
same,Potency,[3],inactive
same,Potency,[5],inactive
same,Potency,[7],inactive
same,Potency,[8],inactive
same,Potency,[9],inactive
same,Potency,[10],inactive
same,Potency,[11],25.1 µM (active)
same,Potency,[12],inactive
Cc1cccc(C)c1N(CCCc1cccnc1)C(=O)C(C)N (configuration not stated),max response,[1],-6.26%
Cc1c(N)nc(C(CC(N)=O)NCC(N)C(N)=O)nc1C(=O)NC(C(=O)NC(C)C(O)C(C)C(=O)NC(C(=O)NCCc1nc(-c2nc(C(=O)NCCCN[C@@H](C)c3ccccc3)cs2)cs1)C(C)O)C(O[C@@H]1O[C@@H](CO)[C@@H](O)[C@H](O)[C@@H]1O[C@H]1O[C@H](CO)[C@@H](O)[C@H](OC(N)=O)[C@@H]1O)c1cnc[nH]1 (some centres not stated),max response,[1],-0.767%
C=C1C(=C/C=C2\CCC[C@]3(C)[C@@H]([C@H](C)CCCC(C)(C)O)CC[C@@H]23)C[C@@H](O)C[C@@H]1O,max response,[1],4.02%
CC(=O)O[C@@H]1[C@@H](OC(C)=O)[C@H](C)O[C@@H](O[C@H]2[C@@H]3C=CO[C@@H](O[C@@H]4O[C@H](CO)[C@@H](O)[C@H](O)[C@H]4O)[C@@H]3[C@@]3(CO)O[C@@H]23)[C@@H]1OC(=O)/C=C/c1ccccc1,max response,[1],2.67%
same,max response,[2],-8.05%
same,Potency,[3],inactive
same,Potency,[4],inactive
same,Potency,[5],inactive
same,Potency,[6],inactive
same,Potency,[7],inactive
same,Potency,[8],inactive
same,Potency,[9],inactive
same,Potency,[10],inactive
same,Potency,[12],inactive
CCC(C)(C)OC(=O)N[C@@H](Cc1c[nH]c2ccccc12)C(=O)N[C@@H](CCSC)C(=O)N[C@@H](CC(=O)O)C(=O)N[C@@H](Cc1ccccc1)C(N)=O,max response,[1],0.713%
C[C@H](Oc1cc(-n2cnc3ccc(CN4CCN(C)CC4)cc32)sc1C(N)=O)c1ccccc1C(F)(F)F,Potency,[1],1.03 µM (active)
same,Potency,[2],18.4 µM (active)
same,Potency,[13],1.3 µM (active)
same,Potency,[3],15.8 µM (active)
same,Potency,[4],inactive
same,Potency,[6],11.2 µM (active)
same,Potency,[7],5.01 µM (active)
same,Potency,[9],3.16 µM (active)
same,Potency,[10],inactive
same,Potency,[11],11.2 µM (active)
COc1ccc(CNCC(O)COc2ccc3[nH]c(=O)ccc3c2)cc1OC (configuration not stated),max response,[1],2.61%
Cc1ccc(/C(=C\CN2CCCC2)c2cccc(/C=C/C(=O)O)n2)cc1,max response,[1],-13.8%
CCCCCCCC(=O)CC[C@@H]1[C@@H](C/C=C\CCCC(=O)OC(C)C)[C@@H](O)C[C@H]1O,max response,[1],7.18%
O=[N+]([O-])c1ccc(Oc2ccc(N=C=S)cc2)cc1,max response,[1],-16.8%
C=C[C@@]1(C)CCC2C(=CCC3[C@]2(C)CCC[C@@]3(C)C(=O)O)C1 (some centres not stated),max response,[1],-10.5%
same,max response,[2],-28.5%
same,Potency,[3],inactive
same,Potency,[4],inactive
same,Potency,[6],inactive
same,Potency,[7],inactive
same,Potency,[8],inactive
same,Potency,[9],inactive
same,Potency,[10],inactive
same,Potency,[12],inactive
Cc1ccc(S(=O)(=O)N2CCC[C@H]2c2ccc(F)cc2)cc1,max response,[1],-12.3%
same,max response,[2],-13.3%
same,Potency,[3],inactive
same,Potency,[4],inactive
same,Potency,[5],inactive
same,Potency,[6],inactive
same,Potency,[7],inactive
same,Potency,[8],inactive
same,Potency,[9],inactive
same,Potency,[11],inactive
same,Potency,[12],inactive
CN[C@@H]1CCc2[nH]c3ccc(C(N)=O)cc3c2C1,max response,[1],-3.81%
CSCC[C@H](NC(=O)[C@H](Cc1ccc(OS(=O)(=O)O)cc1)NC(=O)[C@@H](N)CC(=O)O)C(=O)NCC(=O)N[C@@H](Cc1c[nH]c2ccccc12)C(=O)N[C@@H](CCSC)C(=O)N[C@@H](CC(=O)O)C(=O)N[C@@H](Cc1ccccc1)C(N)=O,max response,[1],-5.26% and -10.7%
Oc1cccc(-c2c3nc(c(-c4cccc(O)c4)c4ccc([nH]4)c(-c4cccc(O)c4)c4nc(c(-c5cccc(O)c5)c5ccc2[nH]5)CC4)C=C3)c1,Potency,[14],13.3 µM (active)
